# Compounds with a hit are over-represented: about 19% of the library has one in this group of screens.
# DT40 TDP1 no CPT – qHTS for Inhibitors of human tyrosyl-DNA phosphodiesterase 1 (TDP1): qHTS in cells in absence of CPT. DT40 Tdp1-/- hTDP1 cells, no CPT, ATP luminescence, 48 h. Potency, µM (top dose mostly 46.2 µM), for the others: at the top dose activity change, negative = growth inhibition, usual class: inhibitors. 420,000 tested, 15% active; also: potency is read from the fitted curve at half-maximal effect; nearly all actives have a fitted effect of over 55% in size
#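 DT40 Tdp1-/-;hTDP1 cells, no CPT (DMSO vehicle only), 400 cells/well; compounds pin-transferred; ≥48 hr, 37 °C; CellTiter-Glo 30 min RT dark, luminescence read.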
# IL1B secr inh – blocks inflammasome-driven IL-1 beta release | THP-1 LPS/ATP IL-1B secretion, AlphaLISA, 16 h; stronger effect = lower value | activity change, % at 57.5 µM | 360,000 tested, 4.7% active | AID 743279; in the data active = activity change below about -50%; inconclusive = mostly about -30% to -49%
#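 THP-1 cells pretreated 1 hr with compounds (up to 57.5 uM final), then stimulated with LPS (250 ng/mL final) plus ATP (1.25 mM final); secreted IL-1B measured by AlphaLISA after 16 hr, decreased signal indicating inhibition.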
# HT1080NT lethal – kills 2HG-producing HT-1080-NT fibrosarcoma cells | HT-1080-NT fibrosarcoma viability, CellTiter-Glo ATP luminescence, 48 h | Potency, µM (titrated, usually from 46.1 µM), without a hit: top-dose activity, negative = less viability, hits mostly cytotoxic | 360,000 tested, 1.6% active;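 also: NT is the 2HG producing partner of a matched IDH1 knockdown line; potency is read from the fitted curve at half-maximal effect; 0% = DMSO-treated cells and -100% = media-only wells without cells; nearly all actives have a fitted effect of over 55% in size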
#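 Read-out is CellTiter-Glo luminescence after 10 minutes at room temperature, following 48 hours' compound treatment of HT-1080-NT cells (750 cells/well, RPMI, 5% FBS, 37 degrees C).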
# TDP1 cell CPT – DT40-hTDP1 cell growth loss with CPT. Potency, µM (top dose mostly 46.2 µM), without a hit: at the highest dose activity change, negative = growth inhibition, hits mostly inhibitors. chicken DT40 Tdp1-/-;hTDP1 cells + 20 nM CPT, ATP luminescence, 48 h. 420,000 tested, 12% active. AID 686979; also: potency is read from the fitted curve at half-maximal effect; nearly all actives have a fitted effect of over 55% in size
#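 Cell growth measured by CellTiter-Glo luminescence after a minimum 48 h, 37 C compound exposure with 20 nM CPT in Tdp1-knockout DT40 cells stably expressing hTDP1, seeded 400/well; qHTS titration format.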
# HT1080 IDH1KD tx – HT-1080 IDH1 knockdown cell toxicity (counter line). HT-1080 IDH1 knockdown viability, ATP luminescence, 48 h. Potency, µM (top dose mostly 46.1 µM), for inactives: at the top dose activity, negative = toxicity, most hits filed as cytotoxic. 360,000 tested, 2% active;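 also: potency is read from the fitted curve at half-maximal effect; 0% = DMSO wells and -100% = cell-free medium wells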
#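 Luminescent ATP read-out (CellTiter-Glo, 10 min at room temperature) after 48 h compound exposure at 37 °C gave viability of IDH1-knockdown HT-1080 cells. Activity was normalised to DMSO and cell-free wells, then fitted as concentration-response curves.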
# uPA generation – blocks generation of uPA at the cell surface | cell surface uPA generation assay, qHTS | Potency, µM (series often up to 38.3 µM), for the others: at the highest dose activity change, negative = inhibition, most hits filed as inhibitors | 330,000 tested, 0.31% active | AID 540303; active = well fitted inhibition curve with a large enough effect; inconclusive = small, poorly fitted or top-dose-only effect; inactive = no such curve, though single readings can be large or run the other way; tested in mouse RAW 264.7 cells; also: potency is read from the fitted curve at half-maximal effect; nearly all actives have a fitted effect of over 55% in size
# Numbers without * were called inactive; ? = inconclusive; . = no result given; [ ] = another dose, or the depositor's remark. Unless noted, calls follow the shape of the dose curve; as a rule, active = well fitted curve in the direction sought with a large enough effect; inconclusive = small, poorly fitted or top-dose-only effect, or another doubt; inactive = no such curve, though single readings can be large; an effect the other way counts as inactive or inconclusive. Unless noted, % is scaled to controls: 0 for no effect and ±100 for the full control effect.
SMILES,DT40 TDP1 no CPT,IL1B secr inh,HT1080NT lethal,TDP1 cell CPT,HT1080 IDH1KD tx,uPA generation
COc1cc2[nH]c(=O)n(Cc3ccc(C(=O)NCc4ccccc4)cc3)c(=O)c2cc1OC,?,.,.,18.4µM*,.,.
CCCCOc1ccc(C)cc1CN(CCO)CCO,1.8%,-1.5,-12.2%,-8.9%,-1.0%[9.24 µM],-2.9%
N=C1C(c2ccccc2)=C(O)CN1c1cccc(S(=O)(=O)N2CCOCC2)c1,-22.6%,11.5,7.0%,?,8.5%,6.4%
COc1ccccc1C1CC(=O)NC(C)=C1C(=O)OCC1CCCO1 (configuration not stated),-19.4%,17.2,11.7%,-18.5%,9.0%,2.2%
COC(=O)[C@H](C)NS(=O)(=O)C1CC1,-20.5%,.,.,-4.2%,.,.
NC(=O)CSc1cn(Cc2cccc(F)c2)c2ccccc12,?,-8.2,-23.1%,13µM*,-10.3%,-1.7%
CC(N)(C(=O)O)c1ccc(P(=O)(O)O)cc1 (configuration not stated),-27.1%,.,.,-8.4%,.,.
CCC(C)Sc1ccc([C@@H]2[C@H]3C(=O)N(CC)C(=O)[C@H]3[C@]3(C(=O)OC)CCCN23)cc1OC (some centres not stated),23.1µM*,-5.8,0.9%,23.1µM*,0.2%,-0.8%
Cc1c(C(=O)NC2CCN(Cc3ccccc3)C2)oc2c(Cl)cccc12 (configuration not stated),-22.1%,-88.1*,?,?,?,-6.5%
COc1cc2c(cc1OC)/C(=C/C(=O)c1cccc([N+](=O)[O-])c1)NCC2,?,-59.5*,1.0%,?,-10.7%,3.2%
Cc1ccc(NC(=O)c2cc(S(=O)(=O)N(C)C)ccc2N2CCCC2)cc1F,2.7%,0.0,-13.7%,0.8%,-25.6%,?
C[C@@H]1CN([C@@H](C)CO)C(=O)c2cc(Br)cnc2O[C@H]1CN(C)Cc1cccc(C(=O)O)c1,-27.5%,7.1,-11.5%,2.9%,-20.8%,.
COc1ccc(-c2csc(N3N=C(C)C(C)C3=O)n2)cc1 (configuration not stated),?,-8.8,-11.3%,?,-16.2%,4.4%
O=C(NC1CCCCC1)C(c1ccc(F)cc1)N(CCc1ccccc1)C(=O)CN1C(=O)c2ccccc2S1(=O)=O (configuration not stated),5.8µM*,67.1,?,3.66µM*,?,0.7%
CN1CCC(=C2c3ccccc3Sc3ccccc32)CC1,18.4µM*,?,?,7.31µM*,?,?
C(=N\Nc1ccccn1)/c1ccc(N2CCOCC2)cc1,16.4µM*,-24.8,-0.9%,23.1µM*,-0.2%,-5.9%
Cc1ccc(C)c(NC(=O)CN(C)C(C)C(=O)N2CC(C)CC(C)C2)c1 (configuration not stated),?,9.9,4.6%,-9.5%,10.5%,4.1%
CS(=O)(=O)c1ccc(C(=O)OCC(=O)NC23CC4CC(CC(C4)C2)C3)cc1[N+](=O)[O-],?,-106.7*,?,?,-21.5%,-8.2%
Cc1cc(C)cc(NC(=O)[C@H](Cc2c[nH]c3ccccc23)NC(=O)[C@@H]2Cc3ccccc3CN2)c1,?,23.8,?,?,?,-0.6%
Cc1[nH]n(-c2ccccc2)c(=O)c1C(C[N+](=O)[O-])c1ccc(Cl)cc1 (configuration not stated),4.11µM*,-13.7,?,3.26µM*,-21.9%,-8.2%
Cc1ccc(OCc2cc(=O)n3cc(C)sc3n2)c(C)c1,11.7%,.,.,-0.6%,.,.
CC(=O)c1ccc(Sc2nnnn2-c2ccccc2)c([N+](=O)[O-])c1,2.31µM*,-99.7*,-17.5%,2.59µM*,?,-12.5%
COc1ccc(-c2nc(-c3ccc(NC(=O)c4ccncc4)cc3)no2)cc1OC,7.31µM*,-3.9,-2.8%,5.17µM*,-4.2%,-23.8%
CCOC(=O)c1ccc(NC(=O)CC2C(=O)N(c3cccc(OC)c3)C(=O)N2CCOC)cc1 (configuration not stated),-22.1%,-8.0,-7.8%,-25.5%,-5.5%,-2.8%
CC1CCN(Cc2c(C(=O)O)nnn2-c2nonc2N)CC1,11.8%,-2.9,1.3%,-10.5%,1.1%,-3.6%
CCCCC(=O)Nc1ccc(C(=O)OCc2cc(=O)n3ccsc3n2)cc1,16.4µM*,.,.,?,.,.
